Bioassay records: PubChem BioAssay, National Center for Advancing Translational Sciences (NCATS)
Most compounds without a hit are left out; they make up all but 7.7% or so of the library.
HCMV inh = blocks human cytomegalovirus replication; activity change, negative = inhibition, % at 57.5 µM; HFF cells, HCMV-luciferase reporter, 72 h; active compounds read low; 410,000 tested, 4.5% active; in the data active means activity change below about -60%; inconclusive means no clear call, values can overlap the other calls; inactive means above about -39%
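Two-dose cell screen: HFF monolayers treated with compounds and infected with luciferase-expressing HCMV at 1 PFU/cell, 72 h at 37C, then lysed for luciferase measurement.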
RE007 growth inh = less growth of the S. pombe RE007 Vpr strain. 360,000 tested, 0.21% active. S. pombe RE007 Vpr strain, BacTiter-Glo ATP luminescence, 24 h. Potency, µM (titrated, usually from 92.2 µM), inactives show at the top dose activity change, negative = less growth, hits mostly inhibitors; active means well fitted falling curve with a large enough effect; inconclusive means small, poorly fitted or top-dose-only effect; inactive means no such curve, though single readings can be large or run the other way; further: potency means the concentration at half of the fitted maximal effect; nearly all actives have a fitted effect of over 50% in size
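Fission yeast RE007 carrying one integrated HIV-1 vpr copy, seeded at OD 0.01 in PMG+AL medium with 23 nL pinned compound. Grown 24 h at 30 degrees; viability read by BacTiter-Glo luminescence after 5 min.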
Giardia FBPA inh = blocks Giardia fructose-bisphosphate aldolase activity; Potency, µM (doses to about 59.6 µM), for inactives: at the top dose activity, negative = inhibition, hits mostly inhibitors; 290,000 tested, 0.71% active; purified Giardia FBPA; A8B2U2; further: potency means the concentration at half of the fitted maximal effect; nearly all actives have a fitted effect of over 55% in size
Target sequence (A8B2U2 whole entry, looked up): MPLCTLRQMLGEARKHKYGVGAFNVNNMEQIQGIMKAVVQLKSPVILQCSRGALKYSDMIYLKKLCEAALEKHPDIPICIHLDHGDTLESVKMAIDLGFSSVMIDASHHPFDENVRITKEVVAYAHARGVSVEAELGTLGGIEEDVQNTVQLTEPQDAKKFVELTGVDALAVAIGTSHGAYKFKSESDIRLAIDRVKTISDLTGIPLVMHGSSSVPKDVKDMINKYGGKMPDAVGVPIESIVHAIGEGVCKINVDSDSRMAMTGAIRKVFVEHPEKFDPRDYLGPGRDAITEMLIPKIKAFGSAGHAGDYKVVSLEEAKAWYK
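Giardia FBPA (40 nM reagent) was preincubated 10 min at RT with compound (up to 57.5 uM final), then substrate plus GAPDH/TPI/NAD/arsenate coupling system with diaphorase/resazurin was added; resorufin fluorescence (525/598 nm) was read after 20 min.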
Sm TGR block = S. mansoni TGR enzyme inhibition; Q962Y6; purified TGR, DTNB reduction, TNB absorbance 405 nm; Potency, µM (series often up to 114 µM), for inactives: top-dose activity change, negative = inhibition, most hits filed as inhibitors; 360,000 tested, 3% active; AID 485364; further: potency means the concentration at half of the fitted maximal effect; nearly all actives have a fitted effect of over 60% in size
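Kinetic colorimetric format: TGR-catalysed, NADPH-driven DTNB reduction monitored via TNB absorbance. Enzyme dispensed at 20 nM; compound exposure 15 min at room temperature before reaction start.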
TbPYK inhibitor = inhibitors of Trypanosoma brucei pyruvate kinase; Potency, µM (titrated, usually from 76.8 µM), inactives show at the top dose activity, negative = inhibition, most hits filed as inhibitors; TbPYK enzyme, Kinase-Glo Plus ATP luminescence, 45 min; Q57TT1; 410,000 tested, 0.12% active; AID 624173; further: potency means the concentration at half of the fitted maximal effect; nearly all actives have a fitted effect of over 50% in size
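Screened from lowest to highest concentration, compounds were pinned into TbPYK/substrate mixtures, and ADP (130 uM final) was added. Plates sat at room temperature for 45 min prior to Kinase-Glo Plus detection by luminescence.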
FMDV antiviral = antivirals against foot and mouth disease virus. FMDV antiviral cell-based qHTS. 410,000 tested, 1.2% active. Potency, µM (top dose mostly 57.9 µM), without a hit: top-dose activity change, negative = inhibition, usual class: inhibitors. AID 1159524; calls by dose curve; tested in HEK293T cells; further: read-out not given here; potency means the concentration at half of the fitted maximal effect; nearly all actives have a fitted effect of over 45% in size
* hit, by the source's call; ? = inconclusive; . = not tested or not shown; ! = a repeat was not active; [ ] = another dose, or the depositor's remark. Unless noted, the call rests on the fitted dose curve; in most records, active means well fitted curve in the direction sought with a large enough effect; inconclusive means small, poorly fitted or top-dose-only effect, or another doubt; inactive means no such curve, though single readings can be large; an effect the other way counts as inactive or inconclusive. On the % scale 0 is the no-effect control and ±100 the full control effect.

SMILES	HCMV inh	RE007 growth inh	Giardia FBPA inh	Sm TGR block	TbPYK inhibitor	FMDV antiviral
Cc1cc2nc(CCN(C(=S)NCC3CCCO3)C3CCCC3)[nH]c2cc1C (stereo unspecified)	-62.9*	-12.1%	-21.3%	0.4%	-7.4%	-0.1%
O=C(CSc1ccc(-c2ccccn2)nn1)Nc1ccc(F)c(F)c1	-90.1*!	-24.5%	.	23.8%	0.8%	-28.5%
O=c1c2ccccc2nc(/C=C/c2ccccc2F)n1-c1ccccc1O	-91.5*	7.2%	3.3%	0.0%	-14.6%	?
CCN(CC)C(=O)c1ccc2nc(-c3ccccc3)c(-c3ccccc3)nc2c1	-23.6	5.9%	2.7%	-12.4%	-5.8%	-1.9%
O=C(c1ccco1)N1CCN(C(=O)c2cccc3c2C(=O)N(C2CCCCC2)C3)CC1	-32.6	-13.3%	-4.6%	50.1µM*	-7.9%	-6.2%
COc1ccc(-c2coc3c(C(=O)Nc4cccnc4)cccc23)c(C)c1	?	9.9%[18.4 µM]	.	.	-7.9%	20µM*
C[N+]1(C)C2CC[C@H]1CC(OC(=O)C(CO)c1ccccc1)C2 (stereo partly specified)	23.3	-0.9%[18.4 µM]	.	-8.2%	-2.5%	-21.5%
Cc1ccc(/C=N/NC(=O)C(C)Oc2cccc3ccccc23)o1 (stereo unspecified)	-66.3*	-2.4%	-16.7%	-51.2%	-4.3%	-20.7%
CSc1nc(C(=O)N2CCc3c(cnc(C)c3CNC(=O)c3ccc4c(c3)OCO4)C2)cs1	.	.	.	.	.	-0.4%
Cc1cc(N/C=C/C(=O)c2ccccc2)ccc1Br	170.8	3.9%	-0.2%	-5.6%	-2.7%	-4.7%
Cc1ccsc1/C=N/Nc1cccc(C(=O)O)c1	120.8	-0.3%	14.2%	2.3%	-20.3%	4.47µM*
CSc1ccccc1NC(=O)c1cc(S(=O)(=O)N(C)C)ccc1N1CCCC1	-31.4	-5.1%	.	-15.7%	4.0%	-24.6%
O=C1CC(SCc2nc3ccccc3[nH]2)C(=O)N1c1ccc(F)c(Cl)c1 (stereo unspecified)	-8.8	-5.0%[3.69 µM]	-3.2%	39.8µM*	.	-3.1%
COc1ccc(NC(=O)CSc2ccc(-c3ccccn3)nn2)cc1OC	1.0	-19.5%	-20.1%	-11.5%	3.3%	-9.5%
COCC(=O)N1CCc2nc(COc3ccccc3)c3c(c2C1)CO[C@@H](C)C3	.	.	3.0%[12.9 µM]	.	.	.
COc1cccc(NC(=O)Cn2c(=O)n(Cc3ccccc3)c(=O)c3c2c2cc(C)ccc2n3C)c1	24.5	.	.	0.7%	-11.5%	3.1%
O=C(CCn1c(=O)c2sccc2n(Cc2cccc(F)c2)c1=O)NCc1ccc2c(c1)OCO2	-27.9	.	.	0.7%	3.7%	-9.1%
O=c1c2cc3c(cc2n(Cc2ccccc2)c(=O)n1Cc1nc(-c2ccccc2)no1)OCO3	-12.4	.	.	19.8%	-15.1%	?
Cc1ccc(-c2cc3ncc(C(=O)c4cc([N+](=O)[O-])ccc4O)cn3n2)cc1	-15.0	.	.	9.9%	3.4%	?
COc1ccc2nc(NC(=O)c3nc(S(=O)(=O)Cc4cccc(C)c4)ncc3Cl)sc2c1	-99.9*	.	.	?	0.6%	?
CCOc1ccc(N(C)C(=O)C2CCN(S(=O)(=O)c3ccc4c(c3)CCCN4C(C)=O)CC2)cc1	-12.8	.	.	0.8%	0.1%	?
CCCOC(=O)C1[C@H]2C(=O)N(Cc3ccco3)C[C@]23C=C[C@H]1O3 (stereo partly specified)	10.9	0.4%	-3.0%	25.1µM*	2.3%	2.9%
O=C1NC(c2cccc([N+](=O)[O-])c2)=CCN1c1ccccc1O	-27.5	-9.8%	-4.8%	44.7µM*	-0.6%	-3.4%
CC(=O)Oc1ccc(Cl)c2cccnc12	.	.	-4.0%	.	.	-17.3%
CNc1snc(C)c1C(=O)OCC(=O)c1ccc(OC)c(F)c1	-73.6*	3.2%	.	4.8%	1.4%	?
SMILES	HCMV inh	RE007 growth inh	Giardia FBPA inh	Sm TGR block	TbPYK inhibitor	FMDV antiviral
CCOc1ccc(C2=CS/C(=C(\C#N)c3nnc4n3CCCCC4)N2CC)cc1	-62.5*	11.8%	-15.3%	-3.5%	-1.1%	?
COc1cc(C(=O)NCc2nc3cccnc3n2Cc2ccc(C)cc2)cc(OC)c1OC	-10.9	.	.	4.9%	-0.3%	-17.9%
COCCn1c(SCC(=O)NC2CCCCC2)nnc1-c1ccco1	-32.9	4.0%	2.7%	8.9%	3.4%	-3.2%
CC1=C(C(=O)OCCBr)C(c2cccc3ccccc23)NC(=O)N1 (stereo unspecified)	-22.8	-2.0%	-6.5%	39.8µM*	2.3%	-12.8%
CC1CCN(C(=O)Cn2cc(SCC(=O)NCc3ccccc3)c3ccccc32)CC1	-84.5*	.	.	-3.0%	-5.6%	-4.2%
Cc1ccc(S(=O)(=O)N(C)C[C@@H]2OCc3ccccc3-c3c(n(C)c4ccccc34)C(=O)N([C@H](C)CO)C[C@@H]2C)cc1	-60.1*	-4.8%	.	.	2.0%	-12.8%
COc1ccc(Nc2ncc(C(=O)Nc3cccc(OC)c3)c3ccccc23)cc1	21.2	.	.	20.9%	-2.9%	7.1%
CC(=O)N1CCC2(CCN(Cc3ccncc3)CC2)CC1	.	.	1.9%	.	0.2%	-5.4%
CN(CCO)c1cc(N(C)CCO)c([N+](=O)[O-])cc1[N+](=O)[O-]	-35.2	10.2%	6.2%	-7.8%	4.7%	-1.6%
CC(=O)N(C[C@@H](C)C(=O)O)c1c(I)cc(I)c(N)c1I	.	.	2.6%[21.7 µM]	.	2.2%[33.2 µM]	.
CN(C)c1c([N+](=O)[O-])cc(N2C(=O)C=CC2=O)cc1[N+](=O)[O-]	.	27.5%	.	.	7.94µM*	?
COc1cc(=O)n2c(c1C(=O)NCc1ccco1)CCN(Cc1cccc(C(F)(F)F)c1)CC2	.	.	.	.	.	-8.2%
O=C(N/N=C/c1ccc(N2CCOCC2)o1)c1cccc(F)c1	53.5	16.0%	-27.7%	10µM*	?	-0.4%
COCCCn1c(SCC(=O)NC2CCCC2)nnc1-c1ccco1	29.7	10.8%	6.4%	39.8µM*	-3.9%	-0.2%
Cc1ccsc1/C=N/NC(=S)NCc1ccccc1	12.3	3.4%	15.8%	8.2%	-6.3%	28.9%
CC(NC(=O)/C(=C/c1ccc(OC(F)F)cc1)c1ccccc1)c1ccccc1 (stereo unspecified)	-79.3*	-1.5%	6.5%	8.1%	4.0%	?
CC1(C)C(=O)C=C[C@@]2(C)C1=C(O)C(=O)[C@@]1(C)C2CC[C@@]2(C)C(c3ccoc3)C[C@H]3O[C@@]321 (stereo partly specified)	.	.	-2.6%	.	.	10µM*
COc1c(-c2coc3cc4c(cc3c2=O)CC(OC(C)=O)C(C)(C)O4)ccc2c1C=CC(C)(C)O2 (stereo unspecified)	.	.	-8.2%	.	.	?
Cc1ccc(-c2[nH]ncc2/C=N/n2c(COc3ccccc3C)nc3ccccc3c2=O)cc1	-88.7*	22.3%	7.5%	7.2%	-17.3%	-16.6%
